Screens as filed in PubChem.
RGS8-Gao reg – human RGS8-Galphao interaction regulation. P09471. multiplexed bead flow cytometry, RGS8-Galphao binding; actives lie on both sides. response (percent of control binding), % at 10 µM. 220,000 compounds, 0.34% hits. AID 1423; in the data active = response below about 60% or above about 140%; inactive = in between;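 also: Galphao activated as the GDP aluminium fluoride complex binding bead-coupled RGS8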
RGS4-Gao reg – modulates binding of RGS4 to human Galphao; P09471; Multiplexed bead flow cytometry; actives lie on both sides; binding response (% of control), % at 10 µM; 220,000 compounds, 0.33% hits; AID 1415; in the data active = binding response below about 49% or above about 150%; inactive = in between;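 also: fluorescent Galphao activated with aluminum fluoride binding bead-coupled RGS4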
GSH fluor – GSH bead compound fluorescence profile. GSH beads flow cytometry, compound fluorescence 488/530 nm; stronger effect = higher value. fluorescence (KMESF) at 10 µM. 190,000 compounds, 0.25% hits; in the data active = fluorescence above about 89;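 also: glutathione beads carrying GST-tagged Bcl family fusion proteins plus one bare bead set; values are compound well signal with DMSO vehicle wells as background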
RGS7-Gao – human RGS7-Galphao interaction regulation; AID 1439; P09471; Multiplexed bead flow cytometry, RGS7-Galphao binding; actives lie on both sides; binding response (% of control), % at 10 µM; 220,000 compounds, 0.35% hits; in the data active = binding response below about 49% or above about 150%; inconclusive = no clear call, values can overlap the other calls; inactive = in between;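 also: fluorescent Galphao held in activated GDP-AlF4 state binding bead-coupled RGS7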
RGS16-Gao HTS – RGS16-Galphao interaction regulator (human); O15492+P09471; binding response (% of control), % at 10 µM; 220,000 compounds, 0.38% hits; bead-based flow cytometry RGS16-Galphao binding, fluorescence; actives lie on both sides;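 also: Galphao activated by GDP with aluminum fluoride before binding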
Target sequence (O15492 whole entry, looked up): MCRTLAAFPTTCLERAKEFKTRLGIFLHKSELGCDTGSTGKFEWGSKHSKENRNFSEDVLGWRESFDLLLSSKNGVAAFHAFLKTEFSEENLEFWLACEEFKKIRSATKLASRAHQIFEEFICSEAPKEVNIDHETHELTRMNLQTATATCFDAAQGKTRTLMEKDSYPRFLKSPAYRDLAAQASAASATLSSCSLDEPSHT
Target sequence (P09471 whole entry, looked up): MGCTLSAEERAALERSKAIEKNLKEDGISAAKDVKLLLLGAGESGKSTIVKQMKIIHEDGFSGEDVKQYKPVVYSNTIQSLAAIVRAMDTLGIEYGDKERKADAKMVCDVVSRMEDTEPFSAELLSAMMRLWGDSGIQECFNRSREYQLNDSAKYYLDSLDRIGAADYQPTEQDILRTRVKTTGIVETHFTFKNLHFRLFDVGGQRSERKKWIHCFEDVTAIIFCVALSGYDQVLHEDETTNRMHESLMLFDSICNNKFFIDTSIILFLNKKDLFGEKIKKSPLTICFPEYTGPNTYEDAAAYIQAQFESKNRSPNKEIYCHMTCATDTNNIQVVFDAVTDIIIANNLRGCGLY
Avidin bead fluor – compound fluoresces at 488/530 nm on avidin beads | compound fluorescence 488/530 nm, flow cytometry; stronger effect = higher value | fluorescence (KMESF) at 10 µM | 220,000 compounds, 0.38% hits; in the data active = fluorescence above about 47
RGS-Gao – modulates binding between human RGS4 and Galphao; RGS4–Galpha-o binding response, % at 10 µM; multiplexed bead flow cytometry, RGS–Galpha-o binding; shares compounds with RGS16-Gao HTS; AID 1504; 1,600 compounds, 99% hits;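 also: fluorescently labeled Galpha-o bound to GDP with aluminium fluoride binding biotinylated RGS beads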
Biotin-avidin – biotin-avidin bead binding disruption counter-screen; shares compounds with RGS16-Gao HTS; streptavidin beads, fluorescein-biotin binding, flow cytometry; inhibition, % at 10 µM; 1,700 tested, under 10 active;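 active = inhibition above 50%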;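 also: median green fluorescence of gated singlet beads compared with DMSO control wells; 0% = DMSO wells and 100% = complete loss of bead fluorescence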
RGS8-Gao single – RGS8-Galphao interaction regulation, single point confirmation; shares compounds with RGS16-Gao HTS; bead-based flow cytometry RGS8-Galphao binding, fluorescence; actives lie on both sides; 1,700 compounds, 3% hits; AID 1836; binding response (% of control), % at 10 µM; in the data active = binding response below about 72% or above about 130%; inactive = in between;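 also: Galphao activated as GDP AlF4 complex before binding bead RGS8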
RGS7-Gao single – confirmation of regulators of human RGS7-Galphao interaction; shares compounds with RGS16-Gao HTS; bead-based flow cytometry RGS7-Galphao binding; actives lie on both sides; response (percent of control binding), % at 10 µM; 1,700 compounds, 7.8% hits; AID 1837; in the data active = response below about 75% or above about 130%; inactive = in between;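 also: fluorescent Galphao activated with GDP and aluminum fluoride binding bead-coupled RGS7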
RGS16-Gao conf – confirmation of regulators of human RGS16-Galphao interaction; shares compounds with RGS16-Gao HTS; bead-based flow cytometry, RGS16-Galphao binding; actives lie on both sides; response (% of control binding), % at 10 µM; 1,700 compounds, 4% hits; AID 1838; in the data active = response below about 74% or above about 130%; inactive = in between;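 also: Galphao activated as the GDP aluminium fluoride complex binding bead-coupled RGS16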
RGS4-Gao confirm – confirmation of regulators of human RGS4-Galphao interaction; shares compounds with RGS16-Gao HTS; RGS4-Galphao binding, multiplexed bead flow cytometry; actives lie on both sides; binding response (% of control), % at 10 µM; 1,700 compounds, 4% hits; AID 1840; in the data active = binding response below about 74% or above about 130%; inactive = in between
RGS19-Gao conf – RGS19-Galphao interaction regulation, single point confirmation; bead-based flow cytometry RGS19-Galphao binding; actives lie on both sides; AID 1841; shares compounds with RGS16-Gao HTS; response (percent of control binding), % at 10 µM; 1,700 compounds, 5% hits; in the data active = response below about 50% or above about 160%; inactive = in between;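 also: 100% = no compound control and 0% = blank background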
An asterisk follows results filed as active; [ ] = another dose, or the depositor's remark. This is a sample that favours compounds with a hit; in the whole collection about 1.2% have one here. Unless noted, no rule for the calls is given here.

`O=C(Nc1cccc2ccccc12)N1CCOCC1` gave RGS8-Gao reg 103, RGS4-Gao reg 106, GSH fluor 28, RGS7-Gao 106, RGS16-Gao HTS 110 and Avidin bead fluor 19.
For Cc1ccc2cc(CCNS(=O)(=O)c3ccc(F)cc3)c(=O)[nH]c2c1C the results were RGS8-Gao reg 60*, RGS4-Gao reg 55, GSH fluor 19, RGS7-Gao 46*, RGS16-Gao HTS 50, Avidin bead fluor 4, RGS-Gao 55*, Biotin-avidin 0, RGS8-Gao single 99, RGS7-Gao single 93, RGS16-Gao conf 97, RGS4-Gao confirm 97 and RGS19-Gao conf 102.
For C=CCc1cccc(/C=N/NC(=O)c2ccccc2Br)c1O the results were RGS8-Gao reg 31*, RGS4-Gao reg 34*, GSH fluor 15, RGS7-Gao 25*, RGS16-Gao HTS 23*, Avidin bead fluor 2, Biotin-avidin -1, RGS8-Gao single 101, RGS7-Gao single 95, RGS16-Gao conf 97, RGS4-Gao confirm 100 and RGS19-Gao conf 82.
Screening COc1ccc(NC(=O)Nc2nnc(-c3ccccc3SCc3ccccc3)s2)cc1 returned GSH fluor 33, Biotin-avidin 0, RGS8-Gao single 103, RGS7-Gao single 104, RGS16-Gao conf 105, RGS4-Gao confirm 103 and RGS19-Gao conf 104.
CC(=O)c1sc(-c2ccc(F)cc2)cc1NS(=O)(=O)c1ccccc1 was read as RGS8-Gao reg 1.8*, RGS4-Gao reg -36*, RGS7-Gao inconclusive, RGS16-Gao HTS -20*, Avidin bead fluor -3, Biotin-avidin -1, RGS8-Gao single 101, RGS7-Gao single 98, RGS16-Gao conf 101, RGS4-Gao confirm 101 and RGS19-Gao conf 102.
CC(C)N1CCC(N2CCN(Cc3ccc(C#CC(C)(C)O)s3)CC2CCO)CC1 (stereo unspecified) was read as RGS8-Gao reg 84, RGS4-Gao reg 142, GSH fluor 18, RGS7-Gao 275*[activator], RGS16-Gao HTS 98, Avidin bead fluor 134*, RGS-Gao 142*, Biotin-avidin 3, RGS8-Gao single 100, RGS7-Gao single 103, RGS16-Gao conf 99, RGS4-Gao confirm 100 and RGS19-Gao conf 97.
Screening NC(=O)C(=CNc1nc(-c2ccc(Cl)c(Cl)c2)cs1)C(N)=O returned RGS8-Gao reg 102, RGS4-Gao reg 95, RGS7-Gao inconclusive, RGS16-Gao HTS 103 and Avidin bead fluor 7.
Screening Cc1nc2cc(C(=O)N3CCc4ccccc43)ccc2n1-c1ccc(F)c(F)c1 returned RGS8-Gao reg 101, RGS4-Gao reg 102, GSH fluor 12, RGS7-Gao 96, RGS16-Gao HTS 97 and Avidin bead fluor 8.
